Source: PubChem BioAssay
NR1D1 modulator – Rev-erb alpha (human) modulation | P20393 | Rev-erbα–FITC-DNA binding, fluorescence polarization, 90 min | activity, % at 10 µM | actives 0.79% (n = 370,000) | AID 1259318;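 active = activity above about 14%, limit read from the data; passing the limit was not always enough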
Target sequence (P20393 whole entry, looked up): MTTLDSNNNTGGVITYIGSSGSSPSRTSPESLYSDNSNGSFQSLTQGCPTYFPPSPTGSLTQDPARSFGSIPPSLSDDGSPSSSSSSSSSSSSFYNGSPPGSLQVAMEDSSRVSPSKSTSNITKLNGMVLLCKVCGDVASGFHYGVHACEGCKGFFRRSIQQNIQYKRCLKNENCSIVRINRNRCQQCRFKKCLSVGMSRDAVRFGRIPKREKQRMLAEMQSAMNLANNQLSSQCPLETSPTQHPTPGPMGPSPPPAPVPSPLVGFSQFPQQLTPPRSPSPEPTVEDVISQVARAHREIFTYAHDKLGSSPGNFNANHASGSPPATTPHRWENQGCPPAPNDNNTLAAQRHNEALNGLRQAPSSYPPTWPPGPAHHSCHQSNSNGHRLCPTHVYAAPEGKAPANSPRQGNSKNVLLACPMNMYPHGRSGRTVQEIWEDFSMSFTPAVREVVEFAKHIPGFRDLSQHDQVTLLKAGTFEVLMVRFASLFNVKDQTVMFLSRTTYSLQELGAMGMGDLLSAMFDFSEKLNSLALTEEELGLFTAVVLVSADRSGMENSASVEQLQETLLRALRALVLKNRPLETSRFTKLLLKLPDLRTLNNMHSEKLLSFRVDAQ
NPR2 activator – GC-B (human) receptor activation | AID 1920062 | activation, % at 10 µM | actives 0.11% (n = 370,000) | HEK293-GC-B cells, CNP EC30, cGMP TR-FRET; 0% at EC30 CNP, 100% saturating CNP;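 active = activation at 10 µM reaching about 35% in either raw or pattern-adjusted values, limit read from the data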
GC-A act – GC-A (human) enzyme activation; AID 1671463; HEK293 GC-A cells, cGMP TR-FRET, EC30 ANP; 0% at EC30 ANP, 100% saturating ANP; actives 0.14% (n = 370,000); activation, % at 10 µM; in the data active = activation above about 40%
V-ATPase pHluor – alters yeast V-ATPase proton transport; actives 0.37% (n = 350,000); response, % at 10 µM; S. cerevisiae, pHLuorin cytosolic pH fluorescence; in the data active = response mostly above about 7.3%, no sharp cut-off; inactive = mostly below about 5.4%; also: actives read high
PG9 binder – small molecules binding HIV-1 gp120 antibody PG9 | TR-FRET gp120-PG9 antibody binding | inhibition, % at 6.7 µM | actives 0.43% (n = 360,000); in the data active = inhibition above about 8.5%
V-ATPase pH SP – regulators of yeast V-ATPase proton transport | S. cerevisiae pHLuorin cytosolic pH | actives 2% (n = 980) | response, % at 10 µM | shares compounds with V-ATPase pHluor; in the data active = response above about 24%
Each line names hits and unclear results; the compound was inactive in the other large screens (follow-up assays come after a bar, where shown). This is a sample that favours compounds with a hit; in the whole collection about 1.6% have one here.

O=C(N[C@@H](Cc1ccccc1)C(=O)NCCc1c[nH]c2ccccc12)c1ccco1	V-ATPase pHluor 13 | V-ATPase pH SP inactive
Cc1cccc(C(=O)N(NC(=O)Oc2ccccc2)C(C)(C)C)c1	V-ATPase pHluor 6.9 | V-ATPase pH SP inactive
CC(NC(=O)COC(=O)/C=C/c1cccc(C(F)(F)F)c1)c1ccccc1 (stereo unspecified)	V-ATPase pHluor 21 | V-ATPase pH SP inactive
C=CCN(C(=O)[C@@H](CCCC)[C@@H](O)c1ccc(C(C)=O)cc1)c1ccccc1	none (no result: V-ATPase pHluor, PG9 binder)
CCOC(=O)C1C(C(=O)OC)=C(c2ccc(OC)cc2)c2ccc(OC)cc2N1S(=O)(=O)C(F)(F)F (stereo unspecified)	V-ATPase pHluor 8.0 (no result: NR1D1 modulator, NPR2 activator, GC-A act, PG9 binder) | V-ATPase pH SP inactive
CC(C)(C)c1ccc(C(=O)Nc2cc(Cl)c(Cl)cc2C(=O)O)cc1	none (no result: V-ATPase pHluor, PG9 binder)
CNc1ccccc1/C(O)=C(\C#N)C(=O)NCc1cccs1	none (no result: V-ATPase pHluor, PG9 binder)
Cc1ccnc(NS(=O)(=O)c2ccc(NC(=O)c3ccc(N4C(=O)CCC4=O)cc3)cc2)n1	V-ATPase pHluor 12 | V-ATPase pH SP inactive
Cc1ccc(C(=O)CSc2nnc(-c3ccccc3)o2)cc1	none | V-ATPase pH SP inactive
CCCCCC(=O)N1C[C@H](n2cc(-c3ccc(F)cc3)nn2)[C@@H](O)C[C@@H]1c1ccc(C)cc1	V-ATPase pHluor 6.8 | V-ATPase pH SP inactive
COc1ccc(CCNC(=O)CSc2nnc(-c3ccccc3)o2)cc1OC	V-ATPase pHluor 11 | V-ATPase pH SP inactive
c1ccc(CCNC2=NCCCS2)cc1	none | V-ATPase pH SP inactive
O=C(Nc1cccc(C(=O)O)c1)/C(=C\c1ccc2c(c1)OCO2)NC(=O)c1ccc(Br)o1	V-ATPase pHluor 7.5 | V-ATPase pH SP inactive
COc1ccc(N2CCN(CCCNC(=O)CCOC(C)(C)C)CC2)cc1	none (no result: V-ATPase pHluor, PG9 binder)
Cc1cc(NC(=O)c2ccc(NS(=O)(=O)c3ccc(F)cc3)cc2)no1	none (no result: V-ATPase pHluor, PG9 binder)
COc1ccc(/C=C/C(=O)Nc2cc(C)nn2-c2nc3ccccc3[nH]2)cc1	V-ATPase pHluor 16 | V-ATPase pH SP inactive
COc1ccc(-c2noc(C3CCCN(C(=O)Nc4ccc(C)c(F)c4)C3)n2)cc1 (stereo unspecified)	none (no result: V-ATPase pHluor, PG9 binder)
Nc1cnn(C2OC(CO)C(O)C2O)c(=O)n1 (stereo unspecified)	V-ATPase pHluor 7.8 | V-ATPase pH SP inactive
C=CCNC(=S)NNC(=O)c1ccc(OCCC)cc1	none
CN(C)N1C(=O)CC(N2CCCC2)C1=O (stereo unspecified)	V-ATPase pHluor 11 | V-ATPase pH SP inactive
O=C(CSc1nnc(-c2ccc(O)cc2)n1Cc1ccco1)c1cccs1	none
COc1ccc(OC)c(S(=O)(=O)Nc2c(NC3CCCCC3)c3ccccc3oc2=O)c1	V-ATPase pHluor 9.2 (no result: NR1D1 modulator, NPR2 activator, GC-A act, PG9 binder) | V-ATPase pH SP inactive
Cc1cc(C)n2nc(SCC(=O)NC(=O)c3ccccc3Cl)nc2n1	V-ATPase pHluor 9.8 | V-ATPase pH SP inactive
[O-][n+]1ccccc1SSc1cccc[n+]1[O-]	none (no result: NPR2 activator, GC-A act, V-ATPase pHluor, PG9 binder)
O=C(c1ccco1)N1CCN(c2ncnc3c2nnn3Cc2ccccc2Cl)CC1	V-ATPase pHluor 10 | V-ATPase pH SP inactive
O=C(NNc1nc2ccccc2s1)c1ccc(F)cc1	V-ATPase pHluor 5.8 | V-ATPase pH SP inactive
O=C(CSc1nnc(-c2ccc(F)cc2)o1)N1CCCCC1	none
Cc1nc(N2CCN(C(=O)C3CCCCC3)CC2)c2c3c(sc2n1)CCCC3	none (no result: V-ATPase pHluor, PG9 binder)
Cc1ccc(C(=O)OCC(=O)NCc2cccs2)cc1	V-ATPase pHluor 9.9 | V-ATPase pH SP inactive
C[C@H]1CC2C3CCC4=CC(=O)C=C[C@]4(C)[C@@]3(F)[C@@H](O)C[C@]2(C)[C@@]1(O)C(=O)COP(=O)(O)O (stereo partly specified)	none (no result: NPR2 activator, GC-A act, V-ATPase pHluor, PG9 binder)
COc1ccc(CNCC(O)(c2ccccc2)c2ccc(Cl)cc2)cc1 (stereo unspecified)	V-ATPase pHluor 11 | V-ATPase pH SP inactive
O=C(COc1ccccc1[N+](=O)[O-])Nc1ccc(NC(=O)c2cc3ccccc3o2)cc1	none
COc1ccc(/C=C2\CCn3c2nc2cc(C(=O)O)ccc2c3=O)cc1O	V-ATPase pHluor 10 | V-ATPase pH SP inactive
Cc1nc2ccc(C(=O)N3CCN(C(=O)C(Cl)Cl)CC3)cc2n1C1CCCC1	none (no result: V-ATPase pHluor, PG9 binder)
COC(=O)[C@@]12CCCCC=C1N(CCc1ccc(Cl)cc1)C(=O)[C@H]2CC(=O)NCc1cccc2ccccc12	none (no result: V-ATPase pHluor, PG9 binder)
CCCCCn1nnnc1C1(C)CN(S(C)(=O)=O)CC(=O)N1Cc1ccco1 (stereo unspecified)	none (no result: V-ATPase pHluor, PG9 binder)
O=C(COC(=O)/C=C/c1cccc(C(F)(F)F)c1)NCc1ccccc1	none
O=C(CSc1nnc(-c2ccccc2)o1)N1CCCCC1	none | V-ATPase pH SP inactive
